# Bioassay records from PubChem.
# IMPase Li inh: cell-permeable IMPase inhibitors with lithium potentiation. CHO-M1 cells, IP1 TR-FRET (IP-One), carbachol + lithium. Potency, µM (highest dose often 59.4 µM), inactives show at the top dose activity, negative = IMPase inhibition, hits mostly inhibitors. 210,000 compounds, 0.35% hits. AID 1457; active = well fitted curve in the direction sought with a large enough effect; inconclusive = small, poorly fitted or top-dose-only effect, or another doubt; inactive = no such curve, though single readings can be large; an effect the other way counts as inactive or inconclusive;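 note: IP1 builds up when IMPase is blocked and the TR-FRET signal falls; plate controls were basal vehicle for no effect and high inhibitor control for full effect; nearly all actives have a fitted effect of over 50% in size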
#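 IP1 accumulation measured by competitive TR-FRET in lysed CHO-M1 cells after 30 min compound exposure at 37C, with a small lithium addition to potentiate weak responses. Hill-equation AC50 from ratio and donor-channel data.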
# HPGD block: HPGD (human) dehydrogenase inhibition; P15428; Potency, µM, for the others: at the highest dose activity change, negative = inhibition, usual class: inhibitors; AID 894; 150,000 compounds, 4.3% hits; purified HPGD, NADH fluorescence kinetic, PGE2 substrate
# Target sequence (P15428 whole entry, looked up): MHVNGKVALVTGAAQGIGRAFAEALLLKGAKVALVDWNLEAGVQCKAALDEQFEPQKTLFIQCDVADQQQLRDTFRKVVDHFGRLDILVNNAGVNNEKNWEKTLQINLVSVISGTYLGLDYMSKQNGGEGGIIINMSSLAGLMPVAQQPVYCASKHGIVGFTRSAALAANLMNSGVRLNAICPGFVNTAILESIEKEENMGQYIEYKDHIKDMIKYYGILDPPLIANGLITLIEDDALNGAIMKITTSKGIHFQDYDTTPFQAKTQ
#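 NADH formation kinetics: reaction with 30 uM PGE2 and 1 mM NAD+ (final), 20 nM enzyme, Tris-HCl pH 8 with Tween 20, after 15 min compound preincubation at room temperature. Fluorescence change, last versus first of five reads.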
# KinaseGlo FLuc: counter-screen: inhibitors of Kinase-Glo firefly luciferase; Q27757; Kinase-Glo luciferase, ATP luminescence, 8 min; Potency, µM (doses to about 38.3 µM), without a hit: top-dose activity change, negative = inhibition, hits mostly inhibitors; 200,000 compounds, 0.28% hits; active = well fitted curve in the direction sought with a large enough effect; inconclusive = small, poorly fitted or top-dose-only effect, or another doubt; inactive = no such curve, though single readings can be large; an effect the other way counts as inactive or inconclusive; note: nearly all actives have a fitted effect of over 60% in size
#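 Kinase-Glo luciferase light output from ATP and luciferin was measured with 10 uM ATP, within the enzyme's linear range. Buffer: 50 mM imidazole pH 7.2, 50 mM KCl, 7 mM MgCl2, 0.01% Tween 20, 0.05% BSA; luminescence read after 8 min at ambient temperature.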
# ALDH1A1 inh: inhibitors of human aldehyde dehydrogenase 1A1. P00352. Potency, µM (top dose mostly 75.3 µM), for inactives: top-dose activity, negative = inhibition, usual class: inhibitors. 220,000 compounds, 7.3% hits. Purified ALDH1A1, NADH fluorescence, propionaldehyde substrate;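 note: plate controls were no enzyme wells and a reference inhibitor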
# Lamin A splicing: changes lamin A minigene splicing in HeLa cells; HeLa LMNA splicing GFP/RFP minigene ratio, 48 h; Potency, µM (doses to about 46.1 µM), for inactives: at the highest dose ratio change, negative = inhibition, actives largely listed as inhibitors; 200,000 compounds, 0.01% hits; AID 1487; active = well fitted inhibition curve with a large enough effect in the signal ratio, with a control signal flat, not every such curve was filed as active; inconclusive = small, poorly fitted or top-dose-only effect, or effect the other way, or a change in a side signal; the % refers to the signal ratio
#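 S3 HeLa cells stably expressing lamin A-EGFP splicing minigene plus DsRed2, 600 cells/well, 48 h compound exposure at 37C. Laser-scanning cytometry; analysed as GFP (500-530 nm)/RFP (575-640 nm) total intensity ratio; 0.5% DMSO vehicle.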
# The depositor's hits bear a star; ? = inconclusive; . = not tested or not shown; [ ] = dose if it differs, or a comment. Only some compounds are listed: those with a hit (about 9% of all), similar ones and a draw of the others. Unless noted, calls come from the whole dose curve; as a rule, active = well fitted inhibition curve with a large enough effect (not every such curve was filed as active); inconclusive = small, poorly fitted or top-dose-only effect, or another doubt; inactive = no such curve, though single readings can be large or run the other way. Unless noted, % is set by controls: 0 for no effect and ±100 for the full control effect; potency is the fitted concentration of half-maximal effect.
SMILES,IMPase Li inh,HPGD block,KinaseGlo FLuc,ALDH1A1 inh,Lamin A splicing
COCCn1cnnc1SCC(=O)Nc1cccc(S(=O)(=O)N(C)c2ccccc2)c1,13%,.,2%,5.6µM*,.
CC(=O)Nc1ccc(N2C(=O)CC(Sc3nc4ccccc4s3)C2=O)cc1 (centres undefined),19%,.,0%,0.71µM*,.
COc1cc(CNC(C)C)c(Br)cc1OC1CCCC1,-3%,.,0%,-2%,?
C/C(=N\Nc1cc(C)nc(-c2ccccc2O)n1)c1ccccc1,-7%,.,-12%,2%,.
COC(=O)N1CCC2(CCN(C(=O)Nc3ccccc3)CC2)CC1,-1%,-9%,-1%,8%,.
Cc1ccc(Cn2c(SCC(C)C)nc3c2c(=O)n(C)c(=O)n3C)cc1,37%[38.3 µM],-25%,-5%,2µM*,9%
CCC(CC)C(=O)OCC(=O)NC12CC3CC(CC(C3)C1)C2,8%[38.3 µM],-18%,17%,?,6%
Cc1sc2c(c1C)CN(Cc1ccncc1)CN2C(=O)c1ccco1,24%[38.3 µM],-22%,-6%,25µM*,-7%
COc1cccc(C(=O)Nc2ccc(NC(C)=O)cc2)c1,30%[38.3 µM],-5%,-7%,-2%,6%
COc1ncc2nc(-c3ccccc3)c(=O)n(-c3ccccc3)c2n1,7%,.,.,?,-3%
COc1ccc(Nc2nnc(SCc3cc([N+](=O)[O-])cc4c3OCOC4)s2)cc1,43%[38.3 µM],25µM*,-3%,?,4%
Cc1c(/C=N/NC(=O)c2sc3ccccc3c2Cl)cnn1C,7%[38.3 µM],-20%,-4%,20µM*,4%
COc1ccc(-n2c(CN3CCN(c4ccccn4)CC3)nc3ccc([N+](=O)[O-])cc3c2=O)c(OC)c1,10%,.,5%,?,-14%[46 µM]
C=CCN1C(=O)N/C(=C/c2ccc(C)o2)C1=O,3%,-19%,1%,7.9µM*,-14%
O=C1C(=C(O)c2ccccc2)C(=O)c2ccccc21,2%[38.3 µM],-25%,-2%,4µM*,?
COc1cc2c(cc1NC(=O)CN1CCN(S(=O)(=O)c3ccccc3F)CC1)oc1ccccc12,5.6µM*,?,12%,?,15%
Cc1cccc(/C=N/N(CCO)C2=NS(=O)(=O)c3ccccc32)c1,-2%,.,2%,?,?
CC(C)NC(=O)c1onc(CSc2ccc(F)cc2)c1C(=O)O,-5%[38.3 µM],40µM*,3%,?,5%[0.0737 µM]
O=C(Nc1ccccc1C(=O)N/N=C/c1ccco1)c1ccc(Cl)cc1,4%,-14%,13µM*,6%,-17%
O=C(O)Cc1sc(N/N=C\c2ccccc2)nc1-c1ccccc1,3%,?,-4%,1.1µM*,?
CSc1ccc(/C=C(\C(=O)O)c2ccc(S(=O)(=O)N3CCCCC3)s2)cc1,-1%,16%,1%,-14%,-22%
O=C(Nc1ccc(O)cc1)c1cccc(Oc2ccc([N+](=O)[O-])cc2)c1,4%,.,0%,-9%,.
CC(=O)NS(=O)(=O)c1ccc(NC(=O)/C=C/c2ccccc2)cc1,-5%,.,3%,-2%,.
O=C(Nc1ccccc1)C1=C[C@@H](c2ccc(Br)cc2)C[C@@H](OCCCCO)O1,15%,.,.,7.9µM*,.
O=C(C1=C(O)C(=O)N(c2ncccn2)C1c1cccc(Cl)c1)c1ccco1 (centres undefined),?,-13%,-4%,18µM*,17%
SMILES,IMPase Li inh,HPGD block,KinaseGlo FLuc,ALDH1A1 inh,Lamin A splicing
CN(C)C(=O)c1nc2ccccc2s1,1%,-14%,0%,-2%,-3%
COn1c(-c2ccccc2)nc2c1CCc1nonc1-2,-14%[38.3 µM],-23%,-2%,7.9µM*,5%
O=C(c1sc2cc([N+](=O)[O-])ccc2c1Cl)N1CCOCC1,4%,16µM*,-4%,-2%,-15%
Cn1cc(S(=O)(=O)N2CCCCCC2)cc1C(=O)NCc1ccc(F)cc1,.,.,.,.,4%[46 µM]
Cc1ccc(S(=O)(=O)Nc2ccc(O)c(Sc3ncn[nH]3)c2)cc1,-2%,.,-3%,?,16%[46 µM]
O=C(Cc1ccc(F)cc1)NC1CC(=O)N(c2ccc3c(c2)OCCO3)C1 (centres undefined),.,.,.,.,-2%[46 µM]
O=C(c1ccco1)N1CCN(Cc2nc3ccc([N+](=O)[O-])cc3c(=O)n2-c2ccccc2F)CC1,22%[38.3 µM],-16%,7%,?,6%
COc1cc(/C=C2/SC(=S)N(c3ccccc3)C2=O)ccc1Oc1nc(N2CCOCC2)nc(N2CCOCC2)n1,59%,-14%,0%,0.4µM*,-9%
Cc1ccc(C)c(N2CCN(C(=O)c3ccc(NS(=O)(=O)c4c(C)noc4C)cc3)CC2)c1,11%[38.3 µM],-14%,-3%,-16%,?
CCOC(=O)c1ccc(NC(=O)C2CCCO2)cc1 (centres undefined),-3%[38.3 µM],25µM*,2%,-13%,1%
O=C1C(Cl)=C(N2CCCCC2)C(=O)N1c1ccccc1,20%[38.3 µM],18µM*,-7%,?,6%
C=CCn1c(SCC#N)nc2sc(CC)cc2c1=O,23%,.,-2%,?,0%[46 µM]
CC(C)(C)c1csc(NC(=O)Cn2cnc3ccccc3c2=O)n1,22%[38.3 µM],20µM*,-1%,13µM*,3%
COc1ccc(CN2C(=O)C(O)(CC(=O)c3c(C)n[nH]c3C)c3ccccc32)cc1OC (centres undefined),16%[38.3 µM],-4%,-2%,3.5µM*,-4%
O=C(CN1C(=O)C2CC=CCC2C1=O)Nc1nc2ccccc2s1 (centres undefined),-2%,.,3%,?,11%[46 µM]
CCOC(=O)c1ccccc1NC(=O)CSc1nc2ncccc2o1,.,.,.,.,1%[46 µM]
COc1ccc(S(=O)(=O)N2CCCCC2)cc1NC(=O)c1cc(C)on1,8%,.,-2%,?,.
O=C(O)C1CC=CCC1C(=O)Nc1ccc(S(=O)(=O)N2CCCc3ccccc32)cc1 (centres undefined),20%[38.3 µM],-15%,2%,22µM*,?
COC(=O)N1C(/C=C/c2ccc3c(c2)OCO3)=Cc2ccccc2C1CC(C)=O (centres undefined),11%,?,-5%[7.66 µM],?,?
COc1ccc(NC(=O)CC2SC(N)=NC2=O)c([N+](=O)[O-])c1 (centres undefined),2%,.,0%,25µM*,.
